Assay results as given in PubChem BioAssay (NCATS).
Results filed as inconclusive are left out. Active and inactive are the calls of the source. Unless noted, the call rests on the fitted dose curve; in most records, active means well fitted curve in the direction sought with a large enough effect; inconclusive means small, poorly fitted or top-dose-only effect, or another doubt; inactive means no such curve, though single readings can be large; an effect the other way counts as inactive or inconclusive.

Columns and labels:
[1] = molecular target: Lysosomal acid glucosylceramidase (Homo sapiens) (UniProt P04062); assay: Glucocerebrosidase-p2 (AID 348; in the data active means potency below about 10 µM; further: potency means the concentration at half of the fitted maximal effect); conditions: purified GBA, blue fluorogenic substrate, 40 min
Summary of the method: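 Compounds titrated from 0.6 nM upwards against 0.2 nM enzyme in pH 5.9 citric acid/KH2PO4, taurocholate, tween-20; blue fluorogenic substrate 80 uM, 40 min room temperature, stopped and read Ex 365/Em 440 for AC50.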

[2] = AP1 Signaling Pathway (AID 357; active means well fitted curve in either direction with a large enough effect, not every such curve was filed as active;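 further: ME-180 reporter cells stimulated with EGF at its EC50 level; on the % scale 0 is the no-effect control and ±100 the full control effect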); conditions: ME-180 AP-1-bla reporter, EGF-induced, beta-lactamase ratio, 5 h; at 7.69 µM (top of the series) unless noted
Summary of the method: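 First, ME-180 AP-1-bla cells were cultured overnight at 37 °C in low-serum Opti-MEM. Next, titrated compounds with EC50 EGF were incubated 5 hours. Finally, CCF4 was added for 2.5 hours and the 460/530 nm ratio recorded.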

[3] = NFAT Signaling Pathway (AID 444; active means well fitted curve in either direction with a large enough effect, not every such curve was filed as active;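 further: carbachol stimulus at about its EC50 of 1 µM final; on the % scale 0 is the no-effect control and ±100 the full control effect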); conditions: Jurkat NFAT-bla M1, carbachol, beta-lactamase ratio, 5 h; at 7.69 µM (top of the series) unless noted
Summary of the method: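 Jurkat cells with NFAT-driven β-lactamase reporter and co-expressed M1 receptor, stimulated with carbachol (final 1 uM, ~EC50), compound titration, 5 h at 37 °C. CCF4 loaded 1 h at RT; 460/530 nm ratio gave %activity and AC50.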

[4] = Stat Signaling Pathway (AID 446; active means well fitted curve in either direction with a large enough effect, not every such curve was filed as active;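 further: ME-180 cervical cancer cells given 40 pM IL-6 alongside compound; SIE-controlled beta-lactamase reporter measured as 460/530 nm FRET emission ratio; on the % scale 0 is the no-effect control and ±100 the full control effect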); conditions: ME-180 SIE beta-lactamase reporter, IL-6 stimulated, 5 h; at 7.69 µM (top of the series) unless noted
Summary of the method: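 Reporter line: ME-180 cervical carcinoma, SIE-beta-lactamase. Treatment: compound with 40 pM IL-6, 5 hrs, 37 C, in low-serum OPTI-MEM with 10 mM HEPES pH 7.3. Detection: 460/530 nm fluorescence.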

[5] = molecular target: Glucocorticoid receptor (Homo sapiens) (UniProt P04150); assay: GR-GFP Redistribution (AID 450;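 active means compounds whose dose series gives a full or clear partial fitted curve of increased nuclear translocation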; further: potency means the concentration at half of the fitted maximal effect); conditions: U2OS GR-GFP nuclear translocation, laser cytometry, 2 h
[6] = molecular target: Glucocorticoid receptor (Homo sapiens) (UniProt P04150); assay: GR-EFC Redistribution (AID 451; calls by dose curve; further: potency means the concentration at half of the fitted maximal effect); conditions: CHO-K1 GR-EFC translocation, beta-gal luminescence, 2 h
Summary of the method: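 CHO-K1 cells expressing nuclear EA and GR-ED fragments of b-gal; compounds titrated up to 46 uM final, 2 h at 37 C. GR nuclear translocation read as complemented b-gal luminescence after 1 h RT detection.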

[7] = molecular target: Mitogen-activated protein kinase 10 (Mus musculus) (UniProt Q61831); assay: JNK3 AlphaScreen Assay (AID 530; active means well fitted curve in either direction with a large enough effect, not every such curve was filed as active;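 further: kinase came from lysate of stimulated human HepG2 cells; signal reports phosphorylation of biotinylated GST-cJun 1-79 at Ser73 with 10 µM ATP; on the % scale 0 is the no-effect control and ±100 the full control effect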)
Summary of the method: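 qHTS format: compounds tested as titrations against IL-1beta/TNF-alpha-activated HepG2 lysate JNK3 with biotin-GST-cJun substrate and 10 uM ATP at room temperature. Loss of anti-phospho-cJun AlphaScreen signal indicates inhibition.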

[8] = Confirmatory qHTS for small molecule stabilizers of the endoplasmic reticulum resident proteome: Secreted ER Calcium Modulated Protein (SERCaMP) assay (AID 1508628); further: nearly all actives have a fitted effect of over 40% in size; further: potency means the concentration at half of the fitted maximal effect
Summary of the method: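 We seeded SH-SY5Y-GLuc-SERCaMP cells, added compounds (three concentrations in the primary run, eleven up to 76.6 uM in confirmation), incubated 16 h, depleted ER calcium with thapsigargin, and read luciferase 4 h later.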

[9] = molecular target: Cytochrome P450 1A2 (Homo sapiens) (UniProt P05177); assay: p450-cyp1a2 (AID 410; calls by dose curve; further: potency means the concentration at half of the fitted maximal effect)
Summary of the method: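 Inhibition was calculated relative to 57 uM furafylline (full inhibition). The reaction used human CYP1A2 at 20nM with Luciferin-ME at its Km, 100uM, driven by an NADPH-regenerating system for 60 min at room temperature.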

[10] = molecular target: 3',5'-cyclic-AMP phosphodiesterase 4B (Homo sapiens) (UniProt Q07343); assay: qHTS Assay for Inhibitors of PDE-IV (AID 607; active means well fitted activation curve with a large enough effect in the main read-out, with a control signal flat, not every such curve was filed as active; further: % of control where 0% means no effect)
Summary of the method: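 Cell-based read-out of cAMP via a modified cyclic nucleotide-gated channel and membrane potential dye (535/590 nm) in HEK293 cells expressing PDE4 endogenously. Compounds tested up to 22.9 uM final; 100 uM RO 20-1724 reference.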

[11] = molecular target: Cytochrome P450 3A4 (Homo sapiens) (UniProt P08684); assay: qHTS Assay for Activators of Cytochrome P450 3A4 (AID 885); further: nearly all actives have a fitted effect of over 65% in size
Summary of the method: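 Signal was normalized against complete inhibition by 57 uM ketoconazole. The reaction used 20nM CYP3A4 with 25uM Luciferin-PPXE, 10-min compound preincubation and a 60-min NADPH-supported step at RT.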

[12] = Confirmation and Secondary Assay for Modulators of Hemoglobin Beta Chain Splicing at IVS2 654 locus (AID 910);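 further: HeLa cells stably carrying EGFP split by mutant beta-globin IVS2-654 intron; % of control where 0% means no effect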
Summary of the method: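 HeLa cells stably expressing EGFP interrupted by β-globin IVS2-654 intron, seeded overnight in Opti-MEM/2% FCS, then treated 2 days at 37 °C. Restored splicing read as total peak GFP intensity per well by laser scanning cytometry (488 nm excitation, 500–520 nm emission); 500 nM antisense PNA as control.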

[13] = qHTS Assay for Identification of Small Molecule Agonists for Hypoxia Response Element Signaling Pathway (AID 914; active means well fitted activation curve with a large enough effect in the signal ratio, with a control signal flat, not every such curve was filed as active; the % refers to the signal ratio; further: % of control where 0% means no effect); conditions: ME-180 (cervical carcinoma) HRE-bla reporter, beta-lactamase ratio, CoCl2, 17 h; activation: stronger effect = higher value
Summary of the method: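 Reporter activity (beta-lactamase, CCF4 460nm/530nm ratio) in HRE-bla ME-180 cells is recorded after 17 h compound exposure with EC50 CoCl2 at 37 degrees Celsius. AC50 values come from titration data.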

[14] = qHTS Assay for Lipid Storage Modulators (AID 1519; calls by dose curve); conditions: Drosophila S3 cells, BODIPY lipid droplet/cell ratio, laser cytometry, cells loaded with oleic acid; for activity change, negative = inhibition: at 57.5 µM (top of the series)
Summary of the method: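 Cells seeded at 5,000 per well were treated with compounds over a concentration series and loaded with oleic acid (400 uM, as added). Lipid droplet fluorescence (488 nm excitation, 500-530 nm channel) was read by laser-scanning cytometry and normalized to 20 uM Triacsin C.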

[15] = molecular target: Ubiquitin carboxyl-terminal hydrolase 1 (Homo sapiens) (UniProt O94782); assay: Inhibitors of USP1/UAF1: Pilot qHTS (AID 504865);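 further: rhodamine fluorescence freed from ubiquitin-rhodamine substrate followed over time; top concentration of the series differs between compounds; on the % scale 0 is the no-effect control and ±100 the full control effect; nearly all actives have a fitted effect of over 35% in size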
Summary of the method: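 In 50mM HEPES pH 7.8 containing 0.5mM EDTA, 1mM TCEP, 0.1 mg/ml BSA and 0.01% Tween-20, 1nM USP1/UAF1 is exposed to compound for 15 min, then Ub-Rho (150nM final) is added and fluorescence is read over time.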

[16] = molecular target: Dual specificity protein kinase CLK4 (Homo sapiens) (UniProt Q9HAZ1); assay: qHTS Assay for Inhibitors of CDC-like Kinase 4 (Kinase-Glo Assay) (AID 1770); further: on the % scale 0 is the no-effect control and ±100 the full control effect; nearly all actives have a fitted effect of over 65% in size
Summary of the method: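 Substrate mix (RS peptide 100 uM, ATP 1 uM) dispensed, compound pinned in, then Clk4 added to 25 nM final. Incubated 4.5 h at RT; Kinase-Glo reagent added, luminescence read after 5 min.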

[17] = molecular target: Dual specificity protein kinase CLK4 (Homo sapiens) (UniProt Q9HAZ1); assay: qHTS Assay for Inhibitors of CDC-like Kinase 4 (ADP-Glo Assay) (AID 1771); further: on the % scale 0 is the no-effect control and ±100 the full control effect; nearly all actives have a fitted effect of over 70% in size
Summary of the method: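 Kinase reaction: Clk4 at 25 nM, RS repeat peptide substrate at 100 uM, ATP at 1 uM, 1 hr, room temperature. Product ADP detected as luciferase signal via ADP-Glo.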

[18] = molecular target: Dual specificity protein kinase CLK4 (Homo sapiens) (UniProt Q9HAZ1); assay: qHTS Assay for Inhibitors of CDC-like Kinase 4 (ADP-FP Assay) (AID 1795);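 further: recombinant human CLK4 phosphorylating RS repeat peptide at 1 µM ATP; on the % scale 0 is the no-effect control and ±100 the full control effect; nearly all actives have a fitted effect of over 60% in size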
Summary of the method: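 Clk4 6.25 nM; RS peptide 100 uM; ATP 1 uM; 25 mM Tris pH 7.5, 10 mM MgCl2; 1 h reaction. ADP detected via antibody/orange tracer FP displacement; TG003 positive control.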

[19] = measured here: cell count channel max response
[20] = measured here: lipid channel max response

Sequence of Dual specificity protein kinase CLK4 (Homo sapiens) (Q9HAZ1 whole entry, looked up): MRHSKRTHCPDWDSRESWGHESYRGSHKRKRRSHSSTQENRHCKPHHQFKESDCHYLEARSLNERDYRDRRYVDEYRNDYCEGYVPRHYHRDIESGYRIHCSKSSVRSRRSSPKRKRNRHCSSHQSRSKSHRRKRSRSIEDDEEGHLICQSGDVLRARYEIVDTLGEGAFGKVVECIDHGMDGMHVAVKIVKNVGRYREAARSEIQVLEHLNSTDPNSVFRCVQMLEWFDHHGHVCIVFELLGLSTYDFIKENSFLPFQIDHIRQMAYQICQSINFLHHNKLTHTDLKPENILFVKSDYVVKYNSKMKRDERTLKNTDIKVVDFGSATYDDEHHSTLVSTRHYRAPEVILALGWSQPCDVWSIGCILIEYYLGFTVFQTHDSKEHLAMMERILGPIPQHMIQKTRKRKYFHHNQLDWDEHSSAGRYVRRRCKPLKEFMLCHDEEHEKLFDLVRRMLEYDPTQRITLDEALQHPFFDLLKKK
Sequence of Cytochrome P450 1A2 (Homo sapiens) (P05177 whole entry, looked up): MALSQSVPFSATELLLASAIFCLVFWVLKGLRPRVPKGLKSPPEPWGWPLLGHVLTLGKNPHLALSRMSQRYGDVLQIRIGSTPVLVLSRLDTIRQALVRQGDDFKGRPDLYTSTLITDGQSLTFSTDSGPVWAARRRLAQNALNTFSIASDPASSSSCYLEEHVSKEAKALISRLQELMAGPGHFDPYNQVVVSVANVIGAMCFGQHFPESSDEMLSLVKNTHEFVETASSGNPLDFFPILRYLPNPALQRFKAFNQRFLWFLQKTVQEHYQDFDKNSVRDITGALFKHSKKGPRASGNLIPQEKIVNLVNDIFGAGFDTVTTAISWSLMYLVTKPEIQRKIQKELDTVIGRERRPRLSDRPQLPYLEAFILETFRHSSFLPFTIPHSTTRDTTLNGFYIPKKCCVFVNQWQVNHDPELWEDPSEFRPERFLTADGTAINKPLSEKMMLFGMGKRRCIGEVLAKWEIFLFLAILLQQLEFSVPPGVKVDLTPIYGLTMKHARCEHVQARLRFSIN
Sequence of 3',5'-cyclic-AMP phosphodiesterase 4B (Homo sapiens) (Q07343 whole entry, looked up): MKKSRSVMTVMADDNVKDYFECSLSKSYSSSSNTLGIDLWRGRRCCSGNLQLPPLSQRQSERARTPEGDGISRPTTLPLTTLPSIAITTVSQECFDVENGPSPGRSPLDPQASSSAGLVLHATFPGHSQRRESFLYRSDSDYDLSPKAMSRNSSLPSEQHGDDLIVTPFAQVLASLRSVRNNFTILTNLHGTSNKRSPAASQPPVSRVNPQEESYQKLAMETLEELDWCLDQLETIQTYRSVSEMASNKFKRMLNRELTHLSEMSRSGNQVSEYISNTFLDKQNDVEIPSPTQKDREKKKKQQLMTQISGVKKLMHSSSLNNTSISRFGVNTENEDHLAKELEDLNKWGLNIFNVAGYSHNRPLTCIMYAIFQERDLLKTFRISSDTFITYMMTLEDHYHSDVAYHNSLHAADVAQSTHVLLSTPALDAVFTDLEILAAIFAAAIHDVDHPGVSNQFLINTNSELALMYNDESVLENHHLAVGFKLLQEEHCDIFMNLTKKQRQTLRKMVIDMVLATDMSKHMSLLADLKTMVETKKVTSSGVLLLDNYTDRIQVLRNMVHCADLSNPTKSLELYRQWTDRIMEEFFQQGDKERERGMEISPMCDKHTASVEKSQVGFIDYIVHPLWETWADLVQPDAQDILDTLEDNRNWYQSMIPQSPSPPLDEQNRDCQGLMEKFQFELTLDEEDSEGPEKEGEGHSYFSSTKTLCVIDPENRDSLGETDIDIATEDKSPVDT
Sequence of Glucocorticoid receptor (Homo sapiens) (P04150 whole entry, looked up, the tested form may be a part): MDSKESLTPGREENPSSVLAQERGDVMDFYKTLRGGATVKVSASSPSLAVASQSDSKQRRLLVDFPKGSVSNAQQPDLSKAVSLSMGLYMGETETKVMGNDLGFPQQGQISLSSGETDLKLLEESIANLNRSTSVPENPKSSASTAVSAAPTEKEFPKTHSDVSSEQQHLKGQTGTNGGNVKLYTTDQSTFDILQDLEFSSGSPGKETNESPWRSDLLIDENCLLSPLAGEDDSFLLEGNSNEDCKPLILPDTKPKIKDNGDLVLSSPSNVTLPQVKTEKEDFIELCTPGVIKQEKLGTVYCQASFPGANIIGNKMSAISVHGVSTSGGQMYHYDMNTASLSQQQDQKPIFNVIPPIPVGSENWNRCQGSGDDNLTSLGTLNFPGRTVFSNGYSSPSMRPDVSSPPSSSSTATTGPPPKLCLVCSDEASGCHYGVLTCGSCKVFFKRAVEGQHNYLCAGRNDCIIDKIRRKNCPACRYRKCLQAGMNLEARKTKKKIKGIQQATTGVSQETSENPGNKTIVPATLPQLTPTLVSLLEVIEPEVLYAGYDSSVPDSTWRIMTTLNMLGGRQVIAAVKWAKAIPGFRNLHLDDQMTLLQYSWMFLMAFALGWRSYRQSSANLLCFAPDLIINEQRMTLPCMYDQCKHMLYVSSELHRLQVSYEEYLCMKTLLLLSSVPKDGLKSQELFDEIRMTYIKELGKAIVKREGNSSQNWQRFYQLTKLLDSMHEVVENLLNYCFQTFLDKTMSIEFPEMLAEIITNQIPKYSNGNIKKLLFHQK
Sequence of Cytochrome P450 3A4 (Homo sapiens) (P08684 whole entry, looked up): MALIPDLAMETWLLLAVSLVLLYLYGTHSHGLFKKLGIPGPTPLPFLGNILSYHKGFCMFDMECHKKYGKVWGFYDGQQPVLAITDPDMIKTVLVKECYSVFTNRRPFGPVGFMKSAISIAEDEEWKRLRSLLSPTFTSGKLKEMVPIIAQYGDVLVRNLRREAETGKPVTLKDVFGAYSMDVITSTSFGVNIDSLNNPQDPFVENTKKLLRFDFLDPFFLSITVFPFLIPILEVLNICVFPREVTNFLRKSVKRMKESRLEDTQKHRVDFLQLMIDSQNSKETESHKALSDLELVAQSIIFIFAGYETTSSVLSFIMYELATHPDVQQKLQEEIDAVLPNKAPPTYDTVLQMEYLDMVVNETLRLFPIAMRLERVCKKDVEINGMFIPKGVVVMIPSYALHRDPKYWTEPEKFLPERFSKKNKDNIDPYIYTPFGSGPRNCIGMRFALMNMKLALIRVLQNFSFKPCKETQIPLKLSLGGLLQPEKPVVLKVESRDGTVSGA
Sequence of Lysosomal acid glucosylceramidase (Homo sapiens) (P04062 whole entry, looked up): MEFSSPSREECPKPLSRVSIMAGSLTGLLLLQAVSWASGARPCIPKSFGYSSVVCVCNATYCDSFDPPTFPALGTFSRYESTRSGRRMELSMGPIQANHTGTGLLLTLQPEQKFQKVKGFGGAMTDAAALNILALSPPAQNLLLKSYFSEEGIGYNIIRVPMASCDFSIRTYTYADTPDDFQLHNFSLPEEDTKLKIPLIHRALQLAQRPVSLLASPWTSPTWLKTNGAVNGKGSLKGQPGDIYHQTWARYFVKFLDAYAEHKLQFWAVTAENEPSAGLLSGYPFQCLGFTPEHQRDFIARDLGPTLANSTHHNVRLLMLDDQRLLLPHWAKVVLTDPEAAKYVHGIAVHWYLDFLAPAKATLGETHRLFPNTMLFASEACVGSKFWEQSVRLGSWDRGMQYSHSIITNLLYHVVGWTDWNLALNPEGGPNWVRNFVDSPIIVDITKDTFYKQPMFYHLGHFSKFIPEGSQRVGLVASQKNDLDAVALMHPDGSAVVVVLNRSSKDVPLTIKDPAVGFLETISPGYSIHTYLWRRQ
Sequence of Ubiquitin carboxyl-terminal hydrolase 1 (Homo sapiens) (O94782 whole entry, looked up): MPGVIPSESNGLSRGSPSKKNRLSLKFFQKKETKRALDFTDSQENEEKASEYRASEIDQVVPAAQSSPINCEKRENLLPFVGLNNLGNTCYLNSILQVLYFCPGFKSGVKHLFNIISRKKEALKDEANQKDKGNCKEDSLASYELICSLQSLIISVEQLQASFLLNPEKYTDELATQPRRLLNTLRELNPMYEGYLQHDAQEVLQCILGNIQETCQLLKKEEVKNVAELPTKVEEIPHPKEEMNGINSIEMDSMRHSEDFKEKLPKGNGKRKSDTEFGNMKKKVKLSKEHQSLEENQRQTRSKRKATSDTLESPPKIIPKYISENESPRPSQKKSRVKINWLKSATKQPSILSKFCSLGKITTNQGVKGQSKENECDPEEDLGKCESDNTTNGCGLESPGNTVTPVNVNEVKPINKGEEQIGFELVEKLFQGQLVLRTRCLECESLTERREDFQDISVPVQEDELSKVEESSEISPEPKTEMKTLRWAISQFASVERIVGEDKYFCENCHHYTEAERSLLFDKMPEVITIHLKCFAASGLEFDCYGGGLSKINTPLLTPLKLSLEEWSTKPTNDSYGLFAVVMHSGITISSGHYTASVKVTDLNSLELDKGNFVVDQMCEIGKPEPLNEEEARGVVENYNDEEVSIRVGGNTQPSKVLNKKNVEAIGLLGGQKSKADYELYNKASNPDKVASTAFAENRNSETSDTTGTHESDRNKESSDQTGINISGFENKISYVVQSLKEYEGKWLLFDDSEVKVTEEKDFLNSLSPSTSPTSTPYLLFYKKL

Row | SMILES | Potency [1] | activity change, negative = inhibition [2] | activity change, negative = inhibition [3] | activity, negative = inhibition [4] | Potency [5] | Potency [6] | outcome [7] | Potency [8] | Potency [9] | Potency [10] | Potency [11] | outcome [12] | activation [13] | activity change, negative = inhibition [14] | max response [14, 19] | max response [14, 20] | Potency [15] | Potency [16] | Potency [17] | Potency [18]
1 | CN(C)c1ncc2nc(CCc3ccccc3)c(=O)n(C[C@H]3CCCO3)c2n1 | > 11.4 µM (inactive) | -3.01% (inactive) | -1.26% (inactive) | 1.42% (inactive) | > 9.22 µM (inactive) | > 46 µM (inactive) | inactive | 39.8 µM (active) |  |  |  |  |  |  |  |  |  |  |  | 
2 | CN(C)c1ccc(-c2nccc(NCCN3CCOCC3)n2)cc1 | > 11.4 µM (inactive) | -7.61% (inactive) | 7.2% (inactive) | 11.1% (inactive) | > 46 µM (inactive) |  |  |  | 1.26 µM (active) | inactive | inactive | inactive | -5.52% (inactive) | -20.5% (inactive) | -10.5% | -26.5% | inactive |  |  | 
3 | O=c1c(-c2ccccc2)nc2cnc(N3CCNCC3)nc2n1Cc1cccs1 | > 11.4 µM (inactive) |  |  |  | > 9.22 µM (inactive) | > 46 µM (inactive) |  | inactive |  | inactive |  |  |  |  |  |  |  |  |  | 
4 | COCCn1c(=O)c(-c2ccccc2)nc2cnc(Oc3ccc(OC)cc3)nc21 | > 11.4 µM (inactive) | -27.8% (inactive) | 0.481% (inactive) | -10.2% (inactive) | > 9.22 µM (inactive) | > 46 µM (inactive) | inactive | 39.8 µM (active) | 1.26 µM (active) |  | inactive |  |  |  |  |  | inactive | inactive | inactive | inactive
5 | O=c1c(-c2cccs2)nc2cnc(N3CCNCC3)nc2n1-c1ccccc1 | > 11.4 µM (inactive) |  |  |  | > 9.22 µM (inactive) | > 46 µM (inactive) | inactive | inactive | 2.51 µM (active) | inactive | inactive |  |  |  |  |  |  |  |  | 
6 | CN1CCN(c2ncnc3ccc(-c4ccccc4C#N)cc23)CC1 | > 11.4 µM (inactive) | 15.1% (inactive) | -9.23% (inactive) | 19.8% (inactive) | > 46 µM (inactive) | > 46 µM (inactive) | inactive | inactive | 3.16 µM (active) |  | inactive | inactive |  | 3.92% (inactive) | -20.1% | -16% |  |  |  | 
7 | COc1ccc(-c2nc3cnc(N4CCNCC4)nc3n(-c3ccccc3)c2=O)cc1 | > 11.4 µM (inactive) |  |  |  | > 9.22 µM (inactive) | > 46 µM (inactive) | inactive | inactive |  | inactive |  |  |  | 3% (inactive) | 10.3% | 4.43% |  |  |  | 
